ALDH1A1 block – ALDH1A1 (human) enzyme inhibition; Purified ALDH1A1, NADH fluorescence, propionaldehyde substrate; P00352; AID 1030; hit rate 7.3% among 220,000; Potency, µM (highest dose often 75.3 µM), inactives show at the highest dose activity, negative = inhibition, hits mostly inhibitors;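 also: potency is read from the fitted curve at half-maximal effect; plate controls were no enzyme wells and a reference inhibitor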
IMPase cell inh – membrane-permeable compound that blocks inositol monophosphatase. P97697. CHO-M1 cells, IP1 accumulation, HTRF TR-FRET ratio. inhibition (IP1 accumulation), % at 46.1 µM. 120,000 tested, under 10 active. AID 901; active = well fitted curve in the direction sought with a large enough effect in the signal ratio, not every such curve was filed as active; inconclusive = small, poorly fitted or top-dose-only effect, or a change in a side signal; inactive = no such curve, though single readings can be large or run the other way; the % refers to the signal ratio;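 also: cells stimulated with carbachol in lithium chloride buffer; plate controls were DMSO basal wells for no effect and reference inhibitor wells for full effect; higher means more IMPase inhibition seen as more IP1 and lower FRET ratio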
Target sequence (P97697 whole entry, looked up): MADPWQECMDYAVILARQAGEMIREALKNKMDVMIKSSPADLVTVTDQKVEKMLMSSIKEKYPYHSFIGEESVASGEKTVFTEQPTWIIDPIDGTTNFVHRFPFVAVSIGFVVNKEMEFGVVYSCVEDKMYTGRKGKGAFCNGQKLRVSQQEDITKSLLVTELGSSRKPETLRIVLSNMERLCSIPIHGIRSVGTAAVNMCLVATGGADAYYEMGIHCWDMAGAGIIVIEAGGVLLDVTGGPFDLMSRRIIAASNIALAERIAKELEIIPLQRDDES
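Carbachol-driven Gq signalling in CHO-M1 cells (2000/well) generates IP1. Compounds that block IMPase raise IP1 and so reduce the FRET signal from Eu-anti-IP1 and d2-IP1 after a 10 min room-temperature lysis.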
KinaseGlo FLuc – Kinase-Glo luciferase inhibition (counter-screen). AID 1379. Kinase-Glo luciferase, ATP luminescence, 8 min. Q27757. hit rate 0.28% among 200,000. Potency, µM (doses to about 38.3 µM), without a hit: top-dose activity change, negative = inhibition, hits mostly inhibitors; active = well fitted inhibition curve with a large enough effect; inconclusive = small, poorly fitted or top-dose-only effect; also: potency is read from the fitted curve at half-maximal effect; nearly all actives have a fitted effect of over 60% in size
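Inhibition of Kinase-Glo luciferase light generation was assessed at 10 uM ATP in pH 7.2 imidazole buffer, with luminescence measured after eight minutes at ambient temperature.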
Lamin A splicing – LMNA splicing modulation; HeLa LMNA splicing GFP/RFP minigene ratio, 48 h; Potency, µM (highest dose often 46.1 µM), for the others: at the highest dose ratio change, negative = inhibition, most hits filed as inhibitors; hit rate 0.01% among 200,000; AID 1487; active = well fitted inhibition curve with a large enough effect in the signal ratio, with a control signal flat, not every such curve was filed as active; inconclusive = small, poorly fitted or top-dose-only effect, or effect the other way, or a change in a side signal; the % refers to the signal ratio; also: potency is read from the fitted curve at half-maximal effect
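S3 HeLa cells stably expressing lamin A-EGFP splicing minigene plus DsRed2, 600 cells/well, 48 h compound exposure at 37C. Laser-scanning cytometry; analysed as GFP (500-530 nm)/RFP (575-640 nm) total intensity ratio; 0.5% DMSO vehicle.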
HPGD block – blocks human HPGD enzyme activity | P15428 | hit rate 4.3% among 150,000 | Potency, µM, for the others: top-dose activity change, negative = inhibition, actives largely listed as inhibitors | purified HPGD, NADH fluorescence kinetic, PGE2 substrate; also: potency is read from the fitted curve at half-maximal effect
Target sequence (P15428 whole entry, looked up): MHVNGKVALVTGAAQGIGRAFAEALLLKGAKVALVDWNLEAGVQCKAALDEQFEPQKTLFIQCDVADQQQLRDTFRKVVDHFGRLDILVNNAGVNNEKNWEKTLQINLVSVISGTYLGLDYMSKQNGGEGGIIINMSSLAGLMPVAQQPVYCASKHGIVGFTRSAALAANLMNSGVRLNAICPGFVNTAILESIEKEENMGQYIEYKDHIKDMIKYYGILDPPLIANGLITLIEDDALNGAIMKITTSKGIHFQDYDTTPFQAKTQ
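20 nM HPGD preincubated 15 min at room temperature with compound in 50 mM Tris-HCl pH 8, 0.01% Tween 20. Started with 1 mM NAD+ and 30 uM prostaglandin E2; NADH fluorescence (360/450 nm) read 5 times over 30-s intervals, last minus first.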
PNC assembly inh – inhibitors of perinucleolar compartment assembly | AID 2417 | PC3M PTB-GFP, PNC prevalence imaging, 16 h; stronger effect = lower value | hit rate 3.1% among 140,000 | activity change (PNC), negative = inhibition, % at 10 µM;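 active = readout at or below -70, meaning at least 70% loss of cells showing the perinucleolar compartment, a nuclear body marking cancer cells; inconclusive = readout between -30 and a set limit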;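 also: plate controls were DMSO wells for no effect and camptothecin positive control wells for full effect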
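Read-out is percentage of cells bearing a perinucleolar compartment, from automated 20x imaging of fixed, Hoechst-stained PC3M PTB-GFP cells. Cells were seeded 4 h, then exposed 16 h to compound (23 nl of library stock) in duplicate plates.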
An asterisk follows results filed as active; ? = inconclusive; · = no result shown; [ ] = another dose, or the depositor's remark. Only some compounds are listed: those with a hit (about 10% of all), similar ones and a draw of the others. Unless noted, calls follow the shape of the dose curve; as a rule, active = well fitted inhibition curve with a large enough effect (not every such curve was filed as active); inconclusive = small, poorly fitted or top-dose-only effect, or another doubt; inactive = no such curve, though single readings can be large or run the other way. Unless noted, % is scaled to controls: 0 for no effect and ±100 for the full control effect.

SMILES | ALDH1A1 block | IMPase cell inh | KinaseGlo FLuc | Lamin A splicing | HPGD block | PNC assembly inh
Cc1ccc2[nH]c(=O)c(CN(CC3CCCO3)C(=S)Nc3ccccc3)cc2c1 (stereo not given) | 14µM* | · | -1% | -15% | -20% | 26
Cc1ccc(C2C3=C(CC(C)(C)CC3=O)Nc3[nH]c(=S)[nH]c(=O)c32)cc1 (stereo not given) | 0% | 8 | 2% | -9% | 18µM* | ?
COc1cccc(OC)c1-c1nn2c(-c3cc(-c4ccccc4)n[nH]3)nnc2s1 | 6% | 4 | 0% | ? | 13µM* | 15
O=C(Cn1ncc(Cl)c(Cl)c1=O)N1CCc2ccccc21 | 10µM* | · | -3% | · | · | ·
COC(=O)C1=C(C)NC(C)=C(C(=O)OCCNCc2ccccc2)C1c1cccc([N+](=O)[O-])c1 (stereo not given) | -8% | · | 0%[39.9 µM] | · | -22% | ·
O=C(c1ccc(COc2ccc(Cl)cc2)cc1)N1CCCCC1 | 28µM* | · | -3% | 5%[46 µM] | · | ·
Cc1ccc(NC(=O)C(=O)NCC(c2ccc3c(c2)OCO3)N2CCOCC2)c(C)c1 (stereo not given) | · | · | · | 17%[46 µM] | · | ·
CCOc1ccc(-n2c(SC(C)C(=O)OC)nc3c([nH]c4ccccc43)c2=O)cc1 (stereo not given) | · | · | · | 10%[46 µM] | · | ·
CN1C(=O)/C(=C2\SC(=S)N(C(CCC(=O)O)C(=O)O)C2=O)c2ccccc21 (stereo not given) | 1.1µM* | 10 | -21% | 0% | 28µM* | 44
O=C(O)CS(=O)CC(=O)NCc1cccc(C(F)(F)F)c1 (stereo not given) | 2% | · | 1% | · | · | ·
COc1cccc(CNC(=O)C2CCN(S(=O)(=O)N3CCCCC3)CC2)c1 | 10µM* | -4 | -2% | 11% | -12% | 11
Cc1ccc(-c2nc3ccccn3c2NC(=O)c2ccco2)cc1 | ? | 14 | -3% | 5% | 2% | -20
CC(C)CO/N=C1/C[C@@H](O)[C@@H](O)[C@@H]2[C@@H]3C(=O)N(C(C)(C)C)C(=O)[C@H]3CC[C@H]12 | 8%[13.5 µM] | · | · | · | · | ·
Cn1cc(/C=N\NC(=O)C2COc3ccccc3O2)c2ccccc21 (stereo not given) | ? | · | 1% | ? | ? | ?
Cc1csc(SCC(=O)c2ccc(S(=O)(=O)N3CCOCC3)cc2)n1 | ? | -1 | -1% | 5% | -11% | 8
Cc1ccc2cc(CN(Cc3ccc(F)cc3)Cc3nnnn3C3CCCC3)c(=O)[nH]c2c1 | 14µM* | 10 | 1% | 4% | -26% | ?
Cc1ccccc1CNC(=O)c1ccccc1 | ? | -9 | 0% | -11% | 16µM* | ?
COc1cc(Cl)c(C)cc1NC(=O)CSc1ccc(C)cc1 | -4% | 7 | 1% | 0% | -13% | 16
CC(C)(C)c1ccc(S(=O)(=O)NNC(=O)C2CCN(Cc3cccc(F)c3)CC2)cc1 | 2.2µM* | · | 0% | · | · | ·
CN(C)c1ccc(NC(=S)c2ccccn2)cc1 | ? | · | 13µM* | ? | 25µM* | 38
Cc1ccccc1COc1ccc(/C(O)=C2/C(=O)C(=O)N(CCCn3ccnc3)C2c2ccco2)cc1 (stereo not given) | 11µM* | -12 | -3% | 6% | -27% | 0
CC(C)(C)Cc1nnc(NC(=O)Cc2ccc([N+](=O)[O-])cc2)s1 | 11µM* | -5 | -1% | 3% | 14µM* | -13
CC1CCCN(C(c2cccs2)c2nnnn2Cc2ccccc2)C1 (stereo not given) | 3.2µM* | 7 | 2% | 14% | -18% | 15
CCOc1ccccc1CNC(=O)CCCN1C(=O)CCn2nc(-c3cccn3C)cc21 | · | · | · | 1%[46 µM] | · | ·
Cc1nc2scc(-c3cccs3)c2c(=O)n1CC(=O)O | 3% | -23 | -1% | 0% | -30% | -80*
SMILES | ALDH1A1 block | IMPase cell inh | KinaseGlo FLuc | Lamin A splicing | HPGD block | PNC assembly inh
COc1ccc(-c2cc(=O)oc3cc(OCC(C)=O)ccc23)cc1 | ? | · | 2% | ? | 32µM* | 5
Cc1cccc(Cn2cccc2CNS(=O)(=O)c2ccccc2F)c1 | · | · | · | 11%[46 µM] | · | ·
O=C1CCC(=O)N1c1ccccc1-c1ccccc1 | 5% | 0 | 2% | 0% | -4% | ?
O=C1/C(=C\c2ccc([N+](=O)[O-])cc2)CCc2ccccc21 | 8% | · | 13µM* | -4% | -3% | 78
COc1ccc(-c2csc(Nc3cccnc3)n2)cc1 | 28µM* | -8 | 3% | ? | -22% | -24
Cc1ccc(C(=O)c2cc([N+](=O)[O-])ccc2N2CCCCC2)cc1 | 20µM* | · | -2% | ? | -9% | -110*
CCOC(=O)c1ccccc1NC(=O)CN(c1ccccc1OC)S(=O)(=O)c1ccc(C)cc1 | · | · | · | 0%[46 µM] | · | ·
CCCCCCN(C(=O)CCCCCN1C(=O)NC(c2ccc(-c3ccccc3)cc2)C(C(=O)OCc2ccccc2)=C1C)C(C(=O)NCCCC)c1ccc(OCC(=O)O)c(C(=O)O)c1 (stereo not given) | -13% | · | -3% | · | -10% | ·
COc1ccc(CCNC(=O)CCC2COc3ccccc3O2)cc1OC (stereo not given) | 13µM* | 4 | -2% | 4% | -10% | -6
C=C(Nc1ccc(OC)cc1)C(=O)OC | ? | · | 2% | · | -7% | ·
N#CC(C#N)=Cc1ccc(OC(=O)c2ccccn2)cc1 | 2µM* | 2 | -5% | -8% | -9% | -21
CCOc1ccccc1OCC(=O)N/N=C(\C)Cc1ccc(OC)cc1 | -5% | · | -1% | ? | -17% | -10
Cc1ccc(CCNC(=O)C2CCCN(C(=O)c3cc4sccc4n3C)C2)cc1 (stereo not given) | 8.9µM* | 4 | -2% | ? | -12% | 26
COc1cccc(-c2nnc(SCC(=O)N(C)c3ccccc3)o2)c1 | · | · | · | 14%[46 µM] | · | ·
Cc1ccc2nc(N3CCN(C(=O)C4COc5ccccc5O4)CC3)sc2c1 (stereo not given) | · | · | · | 5%[46 µM] | · | ·
CCN1C(=O)[C@@H]2[C@H](C1=O)[C@@H]1C[C@H]3C(=O)N(CC)C(=O)[C@H]3[C@@H]3C1=C(C(=O)N1C(=O)O/C(=N\CC4CC4)[C@]31C)[C@@H]2C | 7% | · | 0% | · | -6% | ·
O=S(=O)(NC(=S)NC1CCCCC1)c1ccccc1 | 22µM* | · | 1% | · | · | ·

From PubChem BioAssay
